Some of the results follow. Activity calls are given as the source filed them. The rule behind the calls is not given here.
Assay: cytotoxicity in NIH3T3 fibroblasts, dose response, cytotoxicity control, cell-based, plate reader, cherry-pick, two tests (AID 651900)
Conditions: activity: test 2 concentration series, at 26 µM

Row | SMILES | outcome | activity
1 | CS(=O)(=O)N1[C@H](C(=O)NCc2ccncc2)[C@@H](CO)[C@@H]2Cn3c(ccc(C4=CCCCC4)c3=O)[C@@H]21 | inactive | –
2 | CC(=O)CSc1nnc(CSc2ncccn2)n1C1CCCCC1 | inactive | 1.8%
3 | Cc1c(OC(C)C(=O)NCC2CCC(C(=O)O)CC2)ccc2c1oc(=O)c1ccccc12 (configuration not stated) | inactive | 1.67%
4 | CC1(C)CC(=O)C=C(c2ccc3ncccc3c2)C1 | inactive | -5.48%
5 | Cc1nc2nc(SCC(=O)NCc3ccco3)nn2c(C)c1Cc1ccccc1 | inactive | -7.64%
6 | CC(=O)O[C@]1(C(C)=O)CC[C@H]2[C@@H]3C=C(C)C4=CC(=O)CC[C@]4(C)[C@H]3CC[C@@]21C | inactive | -6.83%
7 | Cn1c(=O)c2c(nc(OCc3cccnc3)n2Cc2ccccc2)n(C)c1=O | inactive | -10.3%
8 | Cc1c2cnn(CC(=O)NCc3ccccn3)c(=O)c2c(C)n1Cc1ccc(Cl)cc1 | inactive | 7.63%
9 | C=CCn1c(SCc2c(C(=O)OC)sc(N)c2C(=O)OC)nnc1-c1ccc(Cl)cc1 | inactive | -11.5%
10 | Cc1ccc(Cc2c(C)nc3nc(SCC(=O)NCCN4CCOCC4)nn3c2C)cc1 | inactive | -6.78%
11 | CCCOc1ccc2c3c(c(=O)oc2c1OCCC)CCC3 | inactive | -3.77%
12 | CN1c2ccc(-c3ccccc3)cc2[C@H]2[C@H](CCN2C(=O)Cc2ccccn2)[C@H]1CO | inactive | –
13 | O=C(c1ccncc1)N1CC[C@@H]2[C@H]1c1cc(Br)ccc1N[C@@H]2CO | inactive | –
14 | COCCNC(=O)C[C@H]1CC[C@@H]2[C@H](COc3ccc(NC(=O)Nc4cccc(F)c4)cc3C(=O)N2C)O1 | inactive | –
15 | O=C(CSc1n[nH]c(-c2cccnc2)n1)Nc1ccnc2ccccc12 | inactive | -10.2%
16 | Cc1nc(=O)c(-c2ccccc2)c(C)n1-c1ccc(Br)cc1 | inactive | -4.55%
17 | O=c1[nH]c(N2CCN(Cc3ccc4c(c3)OCO4)CC2)nc2c1CCCC2 | inactive | 6.08%
18 | CCC(CO)Oc1cc(NC(=O)c2cccc(F)c2)c2ncn(C(C)C)c2c1 (configuration not stated) | inactive | –
19 | C=C(C)CSc1nc(N)c2c3c(sc2n1)CCC3 | inactive | 4.68%
20 | COc1cc(-c2n[nH]c(=S)n2Cc2ccccc2)cc(OC)c1OC | inactive | 8.41%
21 | CC(=O)c1ccc(N2CCN(C(=O)c3ccc4nc[nH]c4c3)CC2)cc1 | inactive | -0.738%

From PubChem BioAssay AID651900 (Broad Institute, 2012)
